Conditions in all cases: modulator concentration 10 µM
In test [1] the test system is RAW-Dual (murine macrophage reporter line). The test can be described thus: NF-kB reporter (SEAP) activity fold change vs agonist alone; higher = enhanced NF-kB activity. Put shortly:
(§1)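 RAW-Dual murine macrophage reporter cells were plated at 50 000 per well in 384-well plates, pin-transferred compound to 10 μM final, and pre-incubated for 1 hour at 37 °C before a PRR agonist was added and the cells incubated overnight. NF-κB activity was read from supernatant SEAP with QUANTI-Blue at 620 nm absorbance, and IRF activity from Lucia luciferase with QUANTI-Luc by luminescence. Each signal was expressed as fold change by dividing by the mean agonist-only control on the same plate. Two replicate plates were averaged, with errors obtained by propagation.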

For test [2] the test system is unchanged. Description: IRF reporter (Lucia luciferase) activity fold change vs agonist alone; higher = enhanced IRF activity. Put shortly: as §1
Test [3] shares this test system. Description: viability score (confluency relative to resting cells, overnight) (fraction); higher = more viable, active = viable (0.7 or more). Put shortly: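 Compound was added at a final 10 μM to RAW-Dual macrophages in 384-well plates and left overnight. Confluency was imaged with IncuCyte, and two masks were generated in IncuCyte software over all imaged wells. Each viability score is confluency relative to resting cells, and a compound met the cutoff only when both masks were above 70% of resting cells.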

Setting [4] is: agonist: CpG ODN 1826 0.5 ug/mL.

± gives the standard deviation.

Among the data in the supplement of paper PMC10646978 are NF-kB reporter, IRF reporter and viability score values, retold here.

In the case of `Cc1c(-c2ccccc2)nc2ccccc2c1C(=O)N1CCCC1`, the NF-kB reporter stood at 1.09 ± 0.095 in test [1] (setting [4]), 1.13 ± 0.087 in test [1] (agonist: LPS 0.1 ug/mL) and 1.1 ± 0.069 in test [1] (agonist: MPLA […]). The IRF reporter in test [2] (agonist: 3'3'-cGAMP 10 ug/mL) is 1.01 ± 0.035; in test [2] (agonist: LPS 0.1 ug/mL), 1.62 ± 0.18; in test [2] (agonist: MPLA […]), 1.24 ± 0.13. Moreover, the viability score in test [3] is 1.01 (active).

On to `COc1ccc(CCN(C)CCCC(C#N)(c2ccc(OC)c(OC)c2)C(C)C)cc1OC.Cl` (centres undefined), for which the NF-kB reporter in test [1] (setting [4]) was 0.742 ± 0.21; in test [1] (agonist: LPS 0.1 ug/mL) it was 1.02 ± 0.25; in test [1] (agonist: MPLA […]), 1.12 ± 0.082. Moreover, the IRF reporter came to 0.572 ± 0.018 in test [2] (agonist: 3'3'-cGAMP 10 ug/mL), 1.32 ± 0.26 in test [2] (agonist: LPS 0.1 ug/mL) and 1.27 ± 0.12 in test [2] (agonist: MPLA […]). In test [3], the viability score is 0.977 (active).

As for `O=C(O)c1nn(-c2ccccc2)c(=O)c2ccccc12`, the NF-kB reporter worked out at 1.12 ± 0.13 in test [1] (setting [4]), 1.1 ± 0.099 in test [1] (agonist: LPS 0.1 ug/mL) and 1.03 ± 0.027 in test [1] (agonist: MPLA […]). Moreover, the IRF reporter in test [2] (agonist: 3'3'-cGAMP 10 ug/mL) worked out at 0.955 ± 0.034; in test [2] (agonist: LPS 0.1 ug/mL) it was 0.953 ± 0.086; in test [2] (agonist: MPLA […]), 0.953 ± 0.26. Further, the viability score in test [3] was 1 (active).

For the compound `COc1cc(C2CC3CC2C(C)C3(C)C)ccc1O` (centres undefined), the NF-kB reporter in test [1] (setting [4]) stood at 0.638 ± 0.098; in test [1] (agonist: LPS 0.1 ug/mL), 0.716 ± 0.052; in test [1] (agonist: MPLA […]), 0.773 ± 0.078. Also, the values for the IRF reporter in test [2] (agonist: 3'3'-cGAMP 10 ug/mL), in test [2] (agonist: LPS 0.1 ug/mL) and in test [2] (agonist: MPLA […]) were 0.926 ± 0.031, 1.01 ± 0.14 and 1.34 ± 0.22, respectively. In addition, in test [3], the viability score was 1.01 (active).

For the compound `Cl.O=C1c2cccc3c2C(CCC3)CN1C1CN2CCC1CC2` (centres undefined), the NF-kB reporter in test [1] (setting [4]) was 0.77 ± 0.21; in test [1] (agonist: LPS 0.1 ug/mL), 0.704 ± 0.044; in test [1] (agonist: MPLA […]) it was 0.825 ± 0.058. The IRF reporter was 0.557 ± 0.035 in test [2] (agonist: 3'3'-cGAMP 10 ug/mL), 0.718 ± 0.086 in test [2] (agonist: LPS 0.1 ug/mL) and 0.924 ± 0.14 in test [2] (agonist: MPLA […]). Also, in test [3], the viability score was 0.987 (active).

For `Cc1ccc(N2C(=O)C(=Cc3cccc([N+](=O)[O-])c3)SC2=S)cc1`, the NF-kB reporter in test [1] (setting [4]) was found to be 0.957 ± 0.088; in test [1] (agonist: LPS 0.1 ug/mL) it was 0.944 ± 0.08; in test [1] (agonist: MPLA […]), 0.949 ± 0.11. Moreover, the IRF reporter in test [2] (agonist: 3'3'-cGAMP 10 ug/mL) amounted to 0.623 ± 0.035; in test [2] (agonist: LPS 0.1 ug/mL), 1.26 ± 0.19; in test [2] (agonist: MPLA […]), 1.38 ± 0.29. Besides, the viability score in test [3] was 0.996 (active).

Take `CN1CCN(C(CC(=O)Nc2cccc(C(F)(F)F)c2)C(=O)O)CC1` (centres undefined): the NF-kB reporter in test [1] (setting [4]) was determined as 1.02 ± 0.051; in test [1] (agonist: LPS 0.1 ug/mL) it was 1.09 ± 0.086; in test [1] (agonist: MPLA […]), 0.859 ± 0.038. In addition, the results for the IRF reporter in test [2] (agonist: 3'3'-cGAMP 10 ug/mL), in test [2] (agonist: LPS 0.1 ug/mL) and in test [2] (agonist: MPLA […]) were 0.979 ± 0.049, 1.16 ± 0.1 and 1.17 ± 0.26, respectively. The viability score in test [3] is 0.999 (active).

Consider `CC(C)NNC(=O)c1ccncc1` [Prestw-176], for which the NF-kB reporter in test [1] (setting [4]) was determined as 1.04 ± 0.078; in test [1] (agonist: LPS 0.1 ug/mL), 1.06 ± 0.088; in test [1] (agonist: MPLA […]), 1.02 ± 0.022. The IRF reporter in test [2] (agonist: 3'3'-cGAMP 10 ug/mL) was 1.02 ± 0.068; in test [2] (agonist: LPS 0.1 ug/mL), 0.958 ± 0.083; in test [2] (agonist: MPLA […]) it was 1.01 ± 0.093. In addition, the viability score in test [3] was 0.997 (active).

For `CC(=NNC(=O)CNc1ccccc1C)c1ccc(Br)cc1`, the NF-kB reporter in test [1] (setting [4]) was 1.09 ± 0.093; in test [1] (agonist: LPS 0.1 ug/mL) it was 1.01 ± 0.14; in test [1] (agonist: MPLA […]), 1.03 ± 0.098. Besides, the IRF reporter in test [2] (agonist: 3'3'-cGAMP 10 ug/mL) worked out at 0.998 ± 0.032; in test [2] (agonist: LPS 0.1 ug/mL) it was 1.23 ± 0.13; in test [2] (agonist: MPLA […]) it was 1.38 ± 0.19. In addition, the viability score in test [3] was 0.982 (active).

`CCOc1cc(C=C2SC(=S)N(CCS(=O)(=O)O)C2=O)ccc1O`: the NF-kB reporter in test [1] (setting [4]) is 0.952 ± 0.087; in test [1] (agonist: LPS 0.1 ug/mL) it was 1.04 ± 0.077; in test [1] (agonist: MPLA […]), 0.951 ± 0.15. Further, the IRF reporter in test [2] (agonist: 3'3'-cGAMP 10 ug/mL) came out at 0.925 ± 0.027; in test [2] (agonist: LPS 0.1 ug/mL), 1.28 ± 0.14; in test [2] (agonist: MPLA […]), 0.997 ± 0.2. In addition, the viability score in test [3] was 1.02 (active).

Regarding `N=C(N)Nc1nc(CSCCC(=N)NS(N)(=O)=O)cs1`, the NF-kB reporter was found to be 1.09 ± 0.1 in test [1] (setting [4]), 0.992 ± 0.059 in test [1] (agonist: LPS 0.1 ug/mL) and 1.06 ± 0.039 in test [1] (agonist: MPLA […]). Also, the IRF reporter in test [2] (agonist: 3'3'-cGAMP 10 ug/mL) was found to be 0.967 ± 0.064; in test [2] (agonist: LPS 0.1 ug/mL), 0.898 ± 0.036; in test [2] (agonist: MPLA […]) it was 1.02 ± 0.088. Moreover, the viability score in test [3] was 0.995 (active).

`CCCC(=O)Nc1ncnc2c1ncn2[C@@H]1O[C@@H]2OP(=O)([O-])OC[C@H]2[C@H]1OC(=O)CCC` [Prestw-813]: the results for the NF-kB reporter in test [1] (setting [4]), in test [1] (agonist: LPS 0.1 ug/mL) and in test [1] (agonist: MPLA […]) were 1.27 ± 0.12, 1.14 ± 0.079 and 1.14 ± 0.12, respectively. For the same compound, the IRF reporter in test [2] (agonist: 3'3'-cGAMP 10 ug/mL) came out at 0.991 ± 0.056; in test [2] (agonist: LPS 0.1 ug/mL), 1.41 ± 0.14; in test [2] (agonist: MPLA […]) it was 1.21 ± 0.16. Further, the viability score in test [3] was 1 (active).
